Screening data from PubChem BioAssay.
uPA surface inh: cell surface uPA generation inhibition | cell surface uPA generation assay, qHTS | Potency, µM (highest dose often 38.3 µM), for inactives: at the top dose activity change, negative = inhibition, actives largely listed as inhibitors | 330,000 compounds, 0.31% hits | AID 540303; active = well fitted inhibition curve with a large enough effect; inconclusive = small, poorly fitted or top-dose-only effect; inactive = no such curve, though single readings can be large or run the other way; tested in mouse RAW 264.7 cells; also: potency is read from the fitted curve at half-maximal effect; nearly all actives have a fitted effect of over 55% in size
HT1080-NT tox: kills 2HG-producing HT-1080-NT fibrosarcoma cells; HT-1080-NT fibrosarcoma viability, CellTiter-Glo ATP luminescence, 48 h; Potency, µM (highest dose often 46.1 µM), for the others: at the top dose activity, negative = less viability, usual class: cytotoxic; 360,000 compounds, 1.6% hits;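 also: NT is the 2HG producing partner of a matched IDH1 knockdown line; potency is read from the fitted curve at half-maximal effect; 0% = DMSO-treated cells and -100% = media-only wells without cells; nearly all actives have a fitted effect of over 55% in size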
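Viability by CellTiter-Glo luminescence after 48 h compound exposure at 37C of HT-1080-NT cells (750/well, RPMI, 5% FBS). % activity scaled between DMSO wells and medium-only wells, then curve-fitted and categorized by curve class.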
HT1080 IDH1KD tx: toxicity to HT-1080 IDH1 knockdown cells (counter line) | HT-1080 IDH1 knockdown viability, ATP luminescence, 48 h | Potency, µM (series often up to 46.1 µM), for the others: at the highest dose activity, negative = toxicity, most hits filed as cytotoxic | 360,000 compounds, 2% hits;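 also: potency is read from the fitted curve at half-maximal effect; 0% = DMSO wells and -100% = cell-free medium wells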
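Cytotoxicity counter-line: IDH1KD HT-1080, 48 h, CellTiter-Glo. Curves classed by r2, magnitude and activity.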
IL-1B inflam inh: inflammasome signaling inhibition, IL-1 beta readout; 360,000 compounds, 4.7% hits; AID 743279; activity change, % at 57.5 µM; THP-1 LPS/ATP IL-1B secretion, AlphaLISA, 16 h; hits give low values; in the data active = activity change below about -50%; inconclusive = mostly about -30% to -49%
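Secreted IL-1B measured by AlphaLISA bead assay after 16 h compound exposure of THP-1 cells; compounds (final up to 57.5 uM) added 1 h before LPS (250 ng/mL) and ATP (1.25 mM) stimulation; lower signal means less secretion.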
TDP1 cell CPT: DT40-hTDP1 cell growth loss with CPT | chicken DT40 Tdp1-/-;hTDP1 cells + 20 nM CPT, ATP luminescence, 48 h | 420,000 compounds, 12% hits | Potency, µM (doses to about 46.2 µM), without a hit: at the highest dose activity change, negative = growth inhibition, most hits filed as inhibitors; also: potency is read from the fitted curve at half-maximal effect; nearly all actives have a fitted effect of over 55% in size
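Chicken DT40 Tdp1-/- cells complemented with human TDP1, 400 cells/well, exposed to compounds plus 20 nM camptothecin for at least 48 h at 37 C; viability read as ATP content by CellTiter-Glo luminescence.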
DT40 TDP1 no CPT: qHTS for Inhibitors of human tyrosyl-DNA phosphodiesterase 1 (TDP1): qHTS in cells in absence of CPT; DT40 Tdp1-/- hTDP1 cells, no CPT, ATP luminescence, 48 h; Potency, µM (titrated, usually from 46.2 µM), for the others: at the highest dose activity change, negative = growth inhibition, most hits filed as inhibitors; 420,000 compounds, 15% hits; also: potency is read from the fitted curve at half-maximal effect; nearly all actives have a fitted effect of over 55% in size
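Camptothecin absent (DMSO only). Human TDP1-complemented DT40 knockout cells, 400 cells/well, 37 °C for minimum 48 hr; ATP measured via CellTiter-Glo, 30 min dark incubation, luminescence.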
* hit, by the source's call; ? = inconclusive; · = not tested or not shown; [ ] = another dose, or the depositor's remark. Most compounds without a hit are left out; they make up all but 19% or so of the library. Unless noted, calls follow the shape of the dose curve; as a rule, active = well fitted curve in the direction sought with a large enough effect; inconclusive = small, poorly fitted or top-dose-only effect, or another doubt; inactive = no such curve, though single readings can be large; an effect the other way counts as inactive or inconclusive. Unless noted, % is scaled to controls: 0 for no effect and ±100 for the full control effect.

SMILES	uPA surface inh	HT1080-NT tox	HT1080 IDH1KD tx	IL-1B inflam inh	TDP1 cell CPT	DT40 TDP1 no CPT
CCC(C)NS(=O)(=O)c1ccc(F)c(C(=O)Nc2c(F)cc(F)cc2Br)c1 (configuration not stated)	-53.9%	-10.9%	-10.2%	16.0	-6.0%	0.1%
CC(C)[n+]1ccn(C2=C([O-])c3ccccc3C(=O)/C2=N\S(=O)(=O)c2ccccc2)c1	-7.8%	23.1µM*	23.1µM*	·	?	18.4µM*
O=C(NCc1cccc(C(F)(F)F)c1)C1CC(c2c(Cl)cccc2Cl)=NO1 (configuration not stated)	?	?	?	14.8	16.4µM*	16.4µM*
O=c1[nH]c(C(F)(F)F)nc2ccc3ccccc3c12	-2.4%	-17.3%	?	38.3	6.6%	-18.9%
COc1ccc(S(=O)(=O)N2CCc3cc4c(cc3C2C)OCCCO4)cc1 (configuration not stated)	-2.2%	-13.0%	-11.5%	22.3	16.4µM*	?
Cc1cccc(Nc2nc(N)nc(-c3oc4ccccc4c3C)n2)c1	-7.6%	?	?	-74.6*	?	25.9µM*
COc1cccc(NC(=O)CSc2nc3cc(OC)c(OC)cc3c3nc(-c4ccccc4)nn23)c1	·	·	·	·	5.9%	-24.8%
O=C(O)C(=O)/C(=C\c1ccccc1)c1ccc2ccccc2n1	3.1%	0.1%	0.6%	33.6	-4.0%	-13.5%
Cc1ccc2cccc(NC(=S)NC(=O)c3ccn(C)n3)c2n1	-12.0%	7.94µM*	7.94µM*	20.0	?	?
c1csc(C(c2nnnn2C2CCCCC2)N2CCCC3(CCCCC3)C2)c1 (configuration not stated)	1.2%	5.3%	1.3%	0.8	?	23.1µM*
COc1ccc(F)c(CN2CCOc3ccc(CN4CCCCC4CO)cc3C2)c1 (configuration not stated)	·	·	·	·	-1.0%[9.04 µM]	-18.6%
CC(=O)Oc1ccc(C(=O)Nc2ccc3c(c2)OCCO3)cc1	-8.7%	?	?	?	14.6µM*	13µM*
Cc1cc(=O)oc2cc(NC(=O)Cc3ccccc3)ccc12	1.7%	20.5%	21.0%	-3.2	8.6%	-20.4%
COC(=O)CCSC(=S)N1CCOCC1	11.9%	15.1%	?	·	5.6%	-9.8%
CN1CC=C2C(C#N)=C(N)C(C#N)(C#N)C(CCc3ccccc3)C2C1 (configuration not stated)	-4.0%	-11.1%	-8.5%	7.1	?	?
O=C(COc1ccc(Cl)cc1)Nc1nnc(S(=O)(=O)N2CCc3ccccc32)s1	·	·	·	·	?	18.4µM*
C=CCn1c(SCC(=O)c2[nH]c(C)c(C(=O)OCC)c2C)nc2scc(-c3ccc(OC)cc3)c2c1=O	-1.2%	-19.9%	-18.2%	44.5	9.2µM*	14.6µM*
COC(=O)c1ccc(NC(=O)CC2C(=O)N(c3cccc(OC)c3)C(=O)N2Cc2ccco2)cc1 (configuration not stated)	·	·	·	·	16.4µM*	?
Cc1nc(SC2CC(=O)N(c3cc(Cl)cc(Cl)c3)C2=O)nc2c1CCCC2 (configuration not stated)	-0.9%	-18.8%	-22.9%	24.8	20.6µM*	?
COc1cc2c(c(OC)c1OC)-c1ccc(OC)c(=O)cc1C(NC(=O)c1ccccc1)CC2 (configuration not stated)	-13.9%	0.0731µM*	0.0206µM*	10.3	0.0092µM*	0.0184µM*
C/C=C1\NC(=O)[C@H]2CSSCC/C=C/[C@H](CC(=O)N[C@H](C(C)C)C(=O)N2)OC(=O)C(C(C)C)NC1=O (some centres not stated)	·	·	·	·	0.0015µM*	0.0013µM*
Cc1ccccc1OCC(=O)NC(=S)Nc1ccc2c3c(cccc13)CC2	-0.6%	8.5%	-1.9%	-1.8	18.4µM*	18.4µM*
COc1ccc(S(=O)(=O)Nc2ccc3c(c2)C(=O)N([C@@H](C)CO)C[C@H](C)[C@H](CN(C)S(=O)(=O)c2ccc(F)cc2)O3)cc1	16.5%	1.8%	0.1%	-26.1	?	?
COc1ccccc1C(=O)NCc1ccc(-c2nc3ccccc3s2)cc1	5.6%	-3.1%	-6.0%	22.9	3.0%	-0.2%
COCCCn1c(=N)c(C(=O)NC2CCCCC2)cc2c(=O)n3cc(C)ccc3nc21	·	·	·	·	-27.0%	?
SMILES	uPA surface inh	HT1080-NT tox	HT1080 IDH1KD tx	IL-1B inflam inh	TDP1 cell CPT	DT40 TDP1 no CPT
CCc1ccccc1NC(=O)C1CCCN(c2ncnc3onc(-c4ccc(F)cc4)c23)C1 (configuration not stated)	7.0%	-0.2%	?	-13.3	?	?
CCc1ccc(N(CC(=O)NC(C)C)C(=O)CCC(=O)Nc2ccccn2)cc1	-0.9%	0.3%	-2.8%	-3.5	1.8%	2.1%
COc1ccc(-c2ccc(OC)c(OC)c2OC)c(OC)c1OC	-6.5%	-0.5%	6.0%	22.2	?	?
COCCCNC(=O)C(C#N)c1nc2ccccc2nc1N1CCN(Cc2ccccc2)CC1 (configuration not stated)	1.2%	-4.4%	5.9%	-57.7*	23.1µM*	?
C=C1C(=O)[C@]23C[C@H]1CC[C@H]2[C@]1(C)[C@@H](OC(C)=O)CC[C@@](C)(C(=O)OC)[C@H]1C[C@@H]3OC(C)=O	·	3.66µM*	2.59µM*	-116.4*	0.581µM*	0.92µM*
O=C(NC1CCN(Cc2ccccc2)CC1)c1ccc2c(c1)[nH]c(=O)n2Cc1ccc(F)cc1	-1.4%	14.6µM*	-13.2%	-76.9*	?	?
CCOC(=O)c1c(NC(=O)c2noc3c2CC(C(C)(C)C)CC3)sc2c1CCCC2 (configuration not stated)	·	·	·	·	-13.8%	-6.1%
COc1ccc2c(c1)c1ccc3c(c1n2C)C(=O)C=CC3=O	?	-2.0%	-5.1%	-6.0	0.731µM*	0.517µM*
Cc1noc(C)c1C(=O)N1CCC2(CC1)CCN(c1ccncc1)CC2	·	·	·	·	-26.5%	?
CCOC(=O)C1CCCN(c2cc(C)nc3cc(-c4ccc(F)cc4)nn23)C1 (configuration not stated)	-10.6%	?	?	13.6	23.1µM*	23.1µM*
COc1ccc(/C=C(\NC(=O)c2cccs2)C(=O)NC(C)(C)C)cc1OC	4.3%	10.3%	4.5%	19.9	2.4%	-5.1%
CCOC(=O)c1c(CSCc2ccccc2)oc2ccc(O)c(CN(C)C)c12	-7.0%	20.6µM*	18.4µM*	-82.2*	14.6µM*	16.4µM*
FC(F)(F)c1nnc2c(Sc3ccc(Cl)cc3)nc3ccccc3n12	-6.8%	?	7.8%	-52.0*	2.59µM*	1.84µM*
CCCOc1ncnc2c1[nH]c1ccccc12	·	-19.9%	?	-10.1	23.1µM*	20.6µM*
